# Compound activity: PubChem BioAssay, National Center for Advancing Translational Sciences (NCATS)
# D1 ag = Allosteric Agonists of the Human D1 Dopamine Receptor: qHTS; D(1A) dopamine receptor (Homo sapiens), P21728; HEK293 T-REx D1 cells, calcium flux, agonist mode; activation, % at 2 µM; 360,000 compounds, 1% hits; AID 504660, 2011; in the data active = activation above about 30%; also: 0% is about no effect
#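 Tetracycline-induced HEK293 TREx D1 cells, force-coupled to calcium signalling, were dye-loaded with a no-wash calcium kit. Compound was pin-added after a 10 s baseline. Fluorescence was read kinetically at 1 cycle/s for 180 s, with calcium rises flagged as agonism.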
# D3 antag = qHTS of D3 Dopamine Receptor Antagonist: qHTS; max response, negative = inhibition, %; AID 652054, 2013; D(3) dopamine receptor (Homo sapiens), P35462; 360,000 compounds, 2.5% hits; D3R cells, DiscoveRx beta-arrestin luminescence, antagonist mode; hits give low values; in the data active = max response below about -50%; inconclusive = no clear call, values can overlap the other calls; also: % is scaled to controls: 0 for no effect and ±100 for the full control effect
# Target sequence (P35462 whole entry, looked up): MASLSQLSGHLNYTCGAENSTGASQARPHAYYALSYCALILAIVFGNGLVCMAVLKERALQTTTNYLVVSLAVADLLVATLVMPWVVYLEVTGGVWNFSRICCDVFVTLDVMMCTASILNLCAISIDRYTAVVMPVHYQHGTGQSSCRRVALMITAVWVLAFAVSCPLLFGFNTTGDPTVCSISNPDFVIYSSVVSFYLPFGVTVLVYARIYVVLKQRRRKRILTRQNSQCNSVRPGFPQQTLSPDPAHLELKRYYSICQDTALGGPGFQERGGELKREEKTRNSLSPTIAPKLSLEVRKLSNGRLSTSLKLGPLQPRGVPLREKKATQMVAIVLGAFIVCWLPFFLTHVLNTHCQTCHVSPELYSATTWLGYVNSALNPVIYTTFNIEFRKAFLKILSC
#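 Cells expressing the human receptor were seeded at 1500 cells/well, incubated overnight at 37 degrees C in 5% CO2, then exposed to library compounds with dopamine controls for 90 minutes at 37 degrees C before luminescent detection.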
# D1 PAM = Potentiators of Human D1 Dopamine Receptor: qHTS. 360,000 compounds, 0.036% hits. potentiation, % at 10 µM. HEK293 TREx D1 cells, calcium flux, dopamine EC20 potentiation. D(1A) dopamine receptor (Homo sapiens), P21728. AID 504651, 2011; in the data active = potentiation above about 30%; also: 0% is about no effect
# D3 ag = qHTS of D3 Dopamine Receptor Agonist: qHTS; D3R DiscoveRx beta-arrestin cells, luminescence, 90 min; max activation, %; 410,000 compounds, 0.58% hits; in the data active = max activation above about 30%; also: 0% is about no effect
#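 Agonist-mode cell screen: cells plated at 1500/well and incubated overnight at 37 °C, then exposed to library compounds for 90 min at 37 °C. Detection reagent was added for 30–60 min at room temperature, and luminescence was read.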
# D1 antag = Antagonist of Human D 1 Dopamine Receptor: qHTS | D(1A) dopamine receptor (Homo sapiens), P21728 | HEK293 TREx D1 cells, calcium flux, dopamine EC80; hits give low values | activity change, negative = inhibition, % at 10 µM | 360,000 compounds, 3.2% hits | AID 504652, 2011; in the data active = activity change below about -30%; also: % is scaled to controls: 0 for no effect and ±100 for the full control effect
#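 Antagonism measured as reduced calcium response to an EC80 dopamine addition following 180 s compound pre-read; cells were inducible HEK293 Trex D1 plated overnight at 30 C, read kinetically at 1 cycle/sec.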
# Numbers without * were called inactive; ? = inconclusive; . = no result shown. Most compounds without a hit are left out; they make up all but 6.1% or so of the library.
SMILES,D1 ag,D3 antag,D1 PAM,D3 ag,D1 antag
CC1(C)C[C@H](O)[C@]2(CO)CC[C@]3(C)C(=CCC4[C@@]5(C)CC[C@H](O)C(C)(C)C5CC[C@]43C)[C@@H]2C1 (stereo not given in full),4.4,31.6,7.2,7.7,19.3
CCCc1nccn1S(=O)(=O)c1cc(Br)ccc1OC,0.7,.,-2.1,-6.6,-0.9
O=C(O)C(Sc1ccncn1)c1ccccc1 (stereo not given),1.4,-16.6,2.4,4.0,-34.7*
Cc1ccc(OCc2cc(C(=O)N(C)Cc3cnn(-c4ccccc4C)c3)no2)cn1,7.9,6.7,3.8,9.0,-13.8
CC(C)CNS(=O)(=O)c1cc(C(=O)N2CC(C)OC(C)C2)c(Cl)cc1Cl (stereo not given),0.5,-54.6*,-3.8,5.4,5.2
O=C(NCCN1CCN(C(=O)c2ccc(Br)cc2)CC1)c1ccc(Br)cc1,6.1,-98.1*,-6.4,-24.0,2.2
C#CCOCCOCCOCCNc1nc(N2CCN(C(=O)Cn3cc(CC(C)O)nn3)CC2)nc(N2CCN(C(=O)Cn3cc(CC(C)O)nn3)CC2)n1 (stereo not given),-1.8,-2.4,0.8,16.8,-15.3
Cc1c(C(=O)NCc2ccccc2C(F)(F)F)sc(=O)n1Cc1cccc(C(F)(F)F)c1,.,-54.6*,.,-6.4,.
O=c1[nH]c(=O)n([C@H]2CCCO2)cc1F,.,.,.,-5.6,.
COc1ccccc1N1CCN(c2nc3c(S(=O)(=O)c4ccc(C)c(C)c4)nnn3c3ccc(Cl)cc23)CC1,-0.1,.,-4.2,-0.9,6.4
C=CCC1NCCc2c(Br)cccc21 (stereo not given),4.6,-1.1,-10.1,2.3,-23.4
O=C(CSc1nnc(-c2ccncc2)o1)Nc1ccc(F)c(F)c1,11.3,5.0,.,7.0,-4.6
c1ccc(CCCCN2C(Nc3ccccc3)=NC[C@@H]2Cc2ccccc2)cc1,44.9*,4.3,-10.2,-31.3,8.7
N#CC1=C(S)N=C(N)C(c2nc(-c3ccccc3)cs2)C12CCCCC2 (stereo not given),3.3,-19.8,2.9,-7.0,-6.3
CN1CCN(Cc2ccc(OCc3ccccc3)cc2)CC1,7.1,-5.5,-4.8,-3.5,-2.4
Cc1ccc(S(=O)(=O)N(Cc2ccc(F)cc2)Cc2ccco2)cc1,7.7,0.0,-9.7,-23.4,-33.0*
CCOc1ccc(-n2nc3c(=S)[nH]nc(C)c3c2C)cc1,2.3,?,-8.0,-11.8,7.1
Cc1ccc(C(=O)c2no[n+]([O-])c2C(=O)c2ccc(C)cc2)cc1,7.2,-9.7,-3.1,-1.6,-0.8
COc1cc(/C=C(\C#N)c2ccccn2)ccc1OCc1ccccc1Cl,9.7,-23.4,1.2,-22.8,12.9
CCc1ccc(/C=C2\Oc3c(ccc(O)c3CN3CCN(CCO)CC3)C2=O)cc1,64.4*,5.1,3.0,-13.8,0.5
COc1ccc(NC(=O)CN(C)CC(=O)N2CCCCCC2)cc1,2.4,-64.8*,0.9,1.3,-3.8
O=C(NCCc1ccc2c(c1)OCCO2)c1cc(S(=O)(=O)N2CCCC2)ccc1Br,.,-0.2,.,1.5,.
Clc1cnc(N/N=C/c2ccncc2)c(Cl)c1,2.8,11.2,10.3,-4.0,-2.1
CC(C)Nc1nnc(SCC(=O)Nc2sccc2C#N)s1,2.0,-16.3,2.5,-1.2,-14.6
COC(=O)c1cccc(C(=O)Nc2ccc(F)cc2)n1,0.9,-62.1*,3.4,-1.5,-7.3
SMILES,D1 ag,D3 antag,D1 PAM,D3 ag,D1 antag
CCOC(=O)c1c(S(=O)(=O)N2CCC(C(=O)N3CCN(c4cc(C)ccc4C)CC3)CC2)c(C)n(C)c1C,-0.2,.,-2.3,-13.2,-92.3*
COc1ccccc1Cn1c(C)c(C(=O)NCc2ccc(C#N)cc2)sc1=O,.,-3.5,.,-5.8,.
O=C(NC1CCN(C(=O)Nc2ccc(F)cc2)CC1)c1cccc(F)c1,1.1,0.9,-6.3,2.7,11.9
CC(=O)N1CCN(c2nc(N)c(C#N)c(CC#N)c2C#N)CC1,1.9,-10.6,-11.3,0.9,-65.1*
CCOC(=O)c1cc(NC(=O)N(CC)CC)c(C)nc1C,1.9,10.4,-0.9,9.2,10.2
O=C1OCCN1CCN(CN1C(=O)CCC1=O)CN1C(=O)CCC1=O,-0.2,-56.8*,0.8,-2.9,4.4
N#CC1(c2ccccc2)CCC(NCCc2ccccc2)CC1 (stereo not given),10.2,-53.7*,-10.8,-17.9,4.5
OCCNc1ncnc2c1cnn2Cc1ccccc1,1.8,-11.9,-2.5,-0.8,9.5
CCCCCn1nc(C(=O)N(CCOC)c2c(N)n(CCCC)c(=O)[nH]c2=O)c2ccccc2c1=O,-2.2,-8.5,-4.8,-5.7,-2.6
CC[C@@]1(C(=O)OC)N[C@H](CN(C)S(=O)(=O)c2ccc(OC)cc2)[C@@H]2C(=O)N(C)C(=O)[C@@H]21,.,3.1,.,-14.1,.
Cc1noc2ncnc(N3CCN(c4ccccc4F)CC3)c12,15.1,.,0.1,-0.8,4.5
O=C(Nc1cccnc1)c1ccc(F)c(S(=O)(=O)N2CCOCC2)c1,2.0,-1.7,-2.2,7.3,-5.4
Cc1ccc(OCCn2cc(C(=S)N3CCCC3)c3ccccc32)cc1C,4.7,-54.1*,1.6,1.1,5.3
O=C(NC1CCN(C(=O)NC2CCCCC2)CC1)c1ccco1,3.1,12.2,-0.8,-1.3,1.3
CC(C)NCC#CCOc1ccc(Cl)cc1,10.5,-11.8,-4.1,-5.4,-10.8
Cc1cccc(C(=O)NCC2CCCO2)c1 (stereo not given),3.1,-53.7*,-4.8,3.1,-10.8
Cc1cc(S(=O)(=O)NC2CCCCC2)c(C)s1,5.2,-15.1,-5.8,7.7,-30.4*
O=C1CC(N2CCN(c3ccc(Cl)c(Cl)c3)CC2)C(=O)N1 (stereo not given),32.3*,-11.5,-15.6,-6.2,-21.3
COc1ccc(C(=O)C2CCCN(Cc3ccc4c(c3)OCCO4)C2)cc1F (stereo not given),29.0,-25.5,-0.1,-29.3,-16.4
NC(=O)c1cc2cc(Cl)ccc2oc1=O,0.4,?,1.7,-3.6,-7.4
CCOc1ccc2nc(N3CCC(C(=O)Nc4c(C)cccc4C)CC3)sc2c1,-0.9,.,-1.7,4.4,-56.5*
COc1cccc(CN(C(=O)c2ccccc2)C2CCS(=O)(=O)C2)c1 (stereo not given),1.5,11.9,-11.1,-3.5,-34.9*
C=C1C(=O)OC2C1CCC(C)=C1C(=O)C3OC3(C)C12 (stereo not given),.,-129.0*,.,-58.3,.
NCCOc1ccccc1Cc1ccccc1,61.9*,-64.0*,-24.5,-12.1,-55.4*
CCCn1ccc2c(OCC(=O)Nc3cc(C)ccc3C)cccc2c1=O,45.5*,.,-4.0,7.8,.
O=C(NC(=S)NNC(=O)c1ccccc1O)c1ccc(F)cc1,22.4,-10.4,-3.8,-2.0,-8.2
C=CCNC(=S)N/N=C(\C)c1ccccn1,5.1,-89.7*,4.9,-7.8,-20.1
